# In paper PMC7862700, “An all-to-all approach to the identification of sequence-specific readers for epigenetic DNA modifications on cytosine”:
# Tests used:
# Assay in all cases: DAPPL (digital affinity profiling via proximity ligation, sequencing); 10 mM Tris-HCl pH 7.5, 50 mM NaCl, 1 mM DTT, 4% glycerol, room temperature, 30 min; GST-TFs on glutathione beads, 16-mer random dsDNA library, 0.1% formaldehyde crosslink after washing; high values mean tight binding
# [1] = molecular target: T1, FEV (Homo sapiens, UniProt Q99581 1-238); conditions: protein: recombinant; tags: N-terminal GST; dsDNA, one strand shown
# T1 sequence: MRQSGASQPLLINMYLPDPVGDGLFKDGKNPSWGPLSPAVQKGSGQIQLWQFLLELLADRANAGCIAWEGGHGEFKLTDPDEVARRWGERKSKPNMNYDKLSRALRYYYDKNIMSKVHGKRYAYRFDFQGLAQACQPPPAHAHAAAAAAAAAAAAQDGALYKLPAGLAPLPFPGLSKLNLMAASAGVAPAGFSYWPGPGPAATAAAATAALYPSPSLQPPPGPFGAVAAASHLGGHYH
# Method in brief: (§1)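 Human transcription factors fused to GST were expressed in yeast, captured on glutathione beads, given DNA barcodes and pooled with a GST-only negative control. Pools were incubated with 200 nmole of a 16-mer random double-stranded DNA library in Tris/NaCl/DTT/glycerol buffer at room temperature for 30 min. They were then washed, crosslinked with 0.1% formaldehyde, proximity-ligated (BsaI/T4 ligase, 1 h, 37 °C), PCR-amplified and sequenced on an Illumina NextSeq500. Binding signal is each 6-mer's read frequency for a factor divided by its frequency for the GST control.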
# [2] = molecular target: ETV5 (Homo sapiens, UniProt P41161 1-510); conditions: protein: recombinant; tags: N-terminal GST; dsDNA, one strand shown
# Method in brief: as §1
# [3] = molecular target: HSF1 (Homo sapiens, UniProt Q00613 1-529); conditions: protein: recombinant; tags: N-terminal GST; chain copies: 3; dsDNA, one strand shown
# Method in brief: as §1
# [4] = molecular target: T2, SPIC (Homo sapiens, UniProt Q8N5J4 1-248); conditions: protein: recombinant; tags: N-terminal GST; dsDNA, one strand shown
# T2 sequence: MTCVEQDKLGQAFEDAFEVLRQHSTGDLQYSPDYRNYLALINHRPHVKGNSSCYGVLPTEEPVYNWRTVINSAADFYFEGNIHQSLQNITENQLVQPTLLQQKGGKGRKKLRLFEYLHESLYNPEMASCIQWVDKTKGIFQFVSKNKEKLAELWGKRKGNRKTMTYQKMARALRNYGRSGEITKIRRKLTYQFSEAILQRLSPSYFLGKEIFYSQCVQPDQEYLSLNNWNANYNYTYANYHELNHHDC
# Method in brief: as §1
# [5] = molecular target: ELF4 (Homo sapiens, UniProt Q99607 1-663); conditions: protein: recombinant; tags: N-terminal GST; dsDNA, one strand shown
# Method in brief: as §1
# [6] = molecular target: T3, ELK4 (Homo sapiens, UniProt P28324-2 1-405); conditions: protein: recombinant; tags: N-terminal GST; dsDNA, one strand shown
# T3 sequence: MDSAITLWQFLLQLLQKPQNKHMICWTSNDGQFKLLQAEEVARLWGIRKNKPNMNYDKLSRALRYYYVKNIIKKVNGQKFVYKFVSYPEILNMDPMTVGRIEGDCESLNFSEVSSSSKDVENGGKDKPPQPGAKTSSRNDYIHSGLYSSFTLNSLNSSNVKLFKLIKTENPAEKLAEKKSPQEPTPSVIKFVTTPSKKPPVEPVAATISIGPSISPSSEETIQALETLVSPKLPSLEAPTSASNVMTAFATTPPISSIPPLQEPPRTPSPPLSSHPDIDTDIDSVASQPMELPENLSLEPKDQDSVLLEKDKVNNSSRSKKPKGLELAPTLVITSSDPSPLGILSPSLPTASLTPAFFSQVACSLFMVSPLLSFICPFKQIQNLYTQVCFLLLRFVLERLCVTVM
# Method in brief: as §1
# [7] = molecular target: T4, ETV2 (Homo sapiens, UniProt O00321 1-342); conditions: protein: recombinant; tags: N-terminal GST; dsDNA, one strand shown
# T4 sequence: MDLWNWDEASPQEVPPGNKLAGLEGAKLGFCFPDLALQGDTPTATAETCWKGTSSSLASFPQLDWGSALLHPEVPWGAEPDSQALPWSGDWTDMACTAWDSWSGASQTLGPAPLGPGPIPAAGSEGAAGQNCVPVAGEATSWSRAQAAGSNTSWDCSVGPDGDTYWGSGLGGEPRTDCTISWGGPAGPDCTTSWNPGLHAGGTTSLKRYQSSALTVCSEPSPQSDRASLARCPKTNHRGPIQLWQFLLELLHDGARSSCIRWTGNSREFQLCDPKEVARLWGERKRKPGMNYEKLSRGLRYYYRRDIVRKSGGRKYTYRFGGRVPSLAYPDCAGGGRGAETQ
# Method in brief: as §1
# [8] = molecular target: T5, ELF3 (Homo sapiens, UniProt P78545 1-371); conditions: protein: recombinant; tags: N-terminal GST; dsDNA, one strand shown
# T5 sequence: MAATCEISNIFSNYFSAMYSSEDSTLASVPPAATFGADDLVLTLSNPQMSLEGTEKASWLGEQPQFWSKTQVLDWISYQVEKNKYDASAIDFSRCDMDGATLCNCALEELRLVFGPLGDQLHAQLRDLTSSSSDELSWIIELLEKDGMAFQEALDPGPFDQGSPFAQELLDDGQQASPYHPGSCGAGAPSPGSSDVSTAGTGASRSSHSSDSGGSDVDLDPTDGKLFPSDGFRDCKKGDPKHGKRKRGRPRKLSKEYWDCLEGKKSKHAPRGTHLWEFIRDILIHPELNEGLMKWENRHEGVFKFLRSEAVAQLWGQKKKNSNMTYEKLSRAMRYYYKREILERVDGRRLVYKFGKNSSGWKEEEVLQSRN
# Method in brief: as §1
# [9] = molecular target: CRX (Homo sapiens, UniProt O43186 1-299); conditions: protein: recombinant; tags: N-terminal GST; dsDNA, one strand shown
# Method in brief: as §1
# [10] = molecular target: ETV1 (Homo sapiens, UniProt P50549 1-477); conditions: protein: recombinant; tags: N-terminal GST; dsDNA, one strand shown
# Method in brief: as §1
# [11] = molecular target: T6, ERF (Homo sapiens, UniProt P50548 1-548); conditions: protein: recombinant; tags: N-terminal GST; dsDNA, one strand shown
# T6 sequence: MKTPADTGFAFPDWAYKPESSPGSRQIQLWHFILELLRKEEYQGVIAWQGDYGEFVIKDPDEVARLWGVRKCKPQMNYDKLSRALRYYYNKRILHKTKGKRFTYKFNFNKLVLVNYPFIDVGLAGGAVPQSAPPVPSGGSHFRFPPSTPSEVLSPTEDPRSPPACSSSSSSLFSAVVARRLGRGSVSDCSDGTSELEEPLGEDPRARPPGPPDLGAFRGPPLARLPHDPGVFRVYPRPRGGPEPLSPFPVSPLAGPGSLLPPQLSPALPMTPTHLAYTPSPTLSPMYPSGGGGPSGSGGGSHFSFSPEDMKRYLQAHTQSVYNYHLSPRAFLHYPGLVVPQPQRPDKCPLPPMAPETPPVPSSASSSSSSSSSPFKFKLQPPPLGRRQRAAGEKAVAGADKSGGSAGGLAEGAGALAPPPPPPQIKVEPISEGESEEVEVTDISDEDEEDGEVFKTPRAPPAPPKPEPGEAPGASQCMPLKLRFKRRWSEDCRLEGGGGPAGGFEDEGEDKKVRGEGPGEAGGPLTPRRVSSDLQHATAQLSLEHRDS
# Method in brief: as §1
# [12] = molecular target: T7, ETV3L (Homo sapiens, UniProt Q6ZN32 1-361); conditions: protein: recombinant; tags: N-terminal GST; dsDNA, one strand shown
# T7 sequence: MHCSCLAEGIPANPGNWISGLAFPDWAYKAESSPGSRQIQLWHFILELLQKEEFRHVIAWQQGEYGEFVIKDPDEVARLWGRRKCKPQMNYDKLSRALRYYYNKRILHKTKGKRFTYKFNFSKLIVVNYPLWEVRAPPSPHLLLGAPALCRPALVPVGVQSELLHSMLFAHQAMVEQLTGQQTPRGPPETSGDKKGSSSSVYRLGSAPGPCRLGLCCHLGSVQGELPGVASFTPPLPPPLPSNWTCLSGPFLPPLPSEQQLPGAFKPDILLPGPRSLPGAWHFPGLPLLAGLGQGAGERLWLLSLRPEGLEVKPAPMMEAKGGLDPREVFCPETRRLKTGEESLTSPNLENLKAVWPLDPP
# Method in brief: as §1
# [13] = molecular target: T8, ETS2 (Homo sapiens, UniProt P15036 1-469); conditions: protein: recombinant; tags: N-terminal GST; dsDNA, one strand shown
# T8 sequence: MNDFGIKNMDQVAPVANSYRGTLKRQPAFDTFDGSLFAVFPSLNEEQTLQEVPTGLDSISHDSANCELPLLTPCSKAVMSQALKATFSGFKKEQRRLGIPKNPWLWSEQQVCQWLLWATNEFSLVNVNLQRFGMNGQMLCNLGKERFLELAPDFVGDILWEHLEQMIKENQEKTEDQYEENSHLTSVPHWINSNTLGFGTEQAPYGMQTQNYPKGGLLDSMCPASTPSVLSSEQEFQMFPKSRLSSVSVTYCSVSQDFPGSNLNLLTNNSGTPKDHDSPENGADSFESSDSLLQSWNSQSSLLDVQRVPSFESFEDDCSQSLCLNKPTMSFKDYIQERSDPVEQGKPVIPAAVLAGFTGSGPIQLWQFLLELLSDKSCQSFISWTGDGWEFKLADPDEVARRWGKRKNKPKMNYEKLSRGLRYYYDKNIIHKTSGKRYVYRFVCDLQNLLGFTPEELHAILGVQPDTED
# Method in brief: as §1
# [14] = molecular target: T9, SPDEF (Homo sapiens, UniProt O95238 1-335); conditions: protein: recombinant; tags: N-terminal GST; dsDNA, one strand shown
# T9 sequence: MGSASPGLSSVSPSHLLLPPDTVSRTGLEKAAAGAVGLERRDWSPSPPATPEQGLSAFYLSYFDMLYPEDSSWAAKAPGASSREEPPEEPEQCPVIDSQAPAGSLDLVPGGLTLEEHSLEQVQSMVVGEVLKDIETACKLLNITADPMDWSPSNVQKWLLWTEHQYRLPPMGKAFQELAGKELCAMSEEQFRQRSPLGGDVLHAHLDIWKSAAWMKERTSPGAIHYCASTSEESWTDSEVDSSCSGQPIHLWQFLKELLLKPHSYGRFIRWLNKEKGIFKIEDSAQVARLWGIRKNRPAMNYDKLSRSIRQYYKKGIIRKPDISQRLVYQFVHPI
# Method in brief: as §1
# [15] = molecular target: T10, ETV7 (Homo sapiens, UniProt Q9Y603 1-341); conditions: protein: recombinant; tags: N-terminal GST; dsDNA, one strand shown
# T10 sequence: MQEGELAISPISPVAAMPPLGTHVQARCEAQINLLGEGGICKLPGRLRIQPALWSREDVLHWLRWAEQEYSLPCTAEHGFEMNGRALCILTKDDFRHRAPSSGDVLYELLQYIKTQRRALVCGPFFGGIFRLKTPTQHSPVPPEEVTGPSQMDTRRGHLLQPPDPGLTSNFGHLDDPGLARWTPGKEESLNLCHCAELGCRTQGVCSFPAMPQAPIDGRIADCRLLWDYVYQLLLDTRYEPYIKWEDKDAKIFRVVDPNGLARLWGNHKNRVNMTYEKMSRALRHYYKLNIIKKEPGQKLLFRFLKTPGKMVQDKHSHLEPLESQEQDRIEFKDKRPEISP
# Method in brief: as §1
# [16] = molecular target: T11, ELF5 (Homo sapiens, UniProt Q9UKW6-2 1-255); conditions: protein: recombinant; tags: N-terminal GST; dsDNA, one strand shown
# T11 sequence: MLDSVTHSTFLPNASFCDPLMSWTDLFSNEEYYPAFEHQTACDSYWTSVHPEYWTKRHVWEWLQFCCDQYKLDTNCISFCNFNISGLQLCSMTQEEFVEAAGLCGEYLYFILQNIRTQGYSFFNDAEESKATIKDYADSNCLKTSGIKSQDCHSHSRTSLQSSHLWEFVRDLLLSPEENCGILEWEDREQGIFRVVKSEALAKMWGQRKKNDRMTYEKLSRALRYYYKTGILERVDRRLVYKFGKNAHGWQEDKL
# Method in brief: as §1
# [17] = molecular target: T12, ETV3 (Homo sapiens, UniProt P41162-2 1-143); conditions: protein: recombinant; tags: N-terminal GST; dsDNA, one strand shown
# T12 sequence: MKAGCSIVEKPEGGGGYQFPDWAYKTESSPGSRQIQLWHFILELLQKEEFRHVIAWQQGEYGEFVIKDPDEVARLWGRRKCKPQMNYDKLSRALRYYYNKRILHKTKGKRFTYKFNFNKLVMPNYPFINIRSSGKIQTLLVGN
# Method in brief: as §1
# [18] = molecular target: ETV6 (Homo sapiens, UniProt P41212 1-452); conditions: protein: recombinant; tags: N-terminal GST; dsDNA, one strand shown
# Method in brief: as §1
# Chain of ELF4 (Q99607 whole entry): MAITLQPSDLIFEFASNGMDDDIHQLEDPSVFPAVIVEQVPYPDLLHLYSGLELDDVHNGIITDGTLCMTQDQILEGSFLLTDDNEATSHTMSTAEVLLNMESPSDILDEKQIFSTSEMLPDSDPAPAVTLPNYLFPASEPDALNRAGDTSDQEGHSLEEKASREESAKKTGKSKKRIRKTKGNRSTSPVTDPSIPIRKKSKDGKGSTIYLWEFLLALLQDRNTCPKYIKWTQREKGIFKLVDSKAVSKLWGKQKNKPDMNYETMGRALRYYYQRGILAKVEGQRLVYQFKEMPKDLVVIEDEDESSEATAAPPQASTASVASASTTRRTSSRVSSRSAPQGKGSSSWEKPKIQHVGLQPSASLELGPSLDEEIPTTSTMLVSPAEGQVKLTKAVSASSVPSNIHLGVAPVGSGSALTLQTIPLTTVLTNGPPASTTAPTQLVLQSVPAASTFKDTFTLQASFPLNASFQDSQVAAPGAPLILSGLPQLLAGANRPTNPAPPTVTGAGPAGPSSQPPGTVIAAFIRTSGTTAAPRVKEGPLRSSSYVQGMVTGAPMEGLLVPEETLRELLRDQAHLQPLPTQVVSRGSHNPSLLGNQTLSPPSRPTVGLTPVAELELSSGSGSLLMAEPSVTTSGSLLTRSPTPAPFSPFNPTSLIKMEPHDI
# Chain of CRX (O43186 whole entry): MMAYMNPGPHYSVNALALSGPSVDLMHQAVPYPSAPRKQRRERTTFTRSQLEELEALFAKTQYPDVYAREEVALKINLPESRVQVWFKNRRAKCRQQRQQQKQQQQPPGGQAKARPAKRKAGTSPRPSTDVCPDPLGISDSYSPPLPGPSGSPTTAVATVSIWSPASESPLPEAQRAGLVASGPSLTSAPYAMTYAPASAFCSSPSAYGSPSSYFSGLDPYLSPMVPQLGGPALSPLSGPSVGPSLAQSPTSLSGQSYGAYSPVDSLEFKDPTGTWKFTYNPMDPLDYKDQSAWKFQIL
# Chain of HSF1 (Q00613 whole entry): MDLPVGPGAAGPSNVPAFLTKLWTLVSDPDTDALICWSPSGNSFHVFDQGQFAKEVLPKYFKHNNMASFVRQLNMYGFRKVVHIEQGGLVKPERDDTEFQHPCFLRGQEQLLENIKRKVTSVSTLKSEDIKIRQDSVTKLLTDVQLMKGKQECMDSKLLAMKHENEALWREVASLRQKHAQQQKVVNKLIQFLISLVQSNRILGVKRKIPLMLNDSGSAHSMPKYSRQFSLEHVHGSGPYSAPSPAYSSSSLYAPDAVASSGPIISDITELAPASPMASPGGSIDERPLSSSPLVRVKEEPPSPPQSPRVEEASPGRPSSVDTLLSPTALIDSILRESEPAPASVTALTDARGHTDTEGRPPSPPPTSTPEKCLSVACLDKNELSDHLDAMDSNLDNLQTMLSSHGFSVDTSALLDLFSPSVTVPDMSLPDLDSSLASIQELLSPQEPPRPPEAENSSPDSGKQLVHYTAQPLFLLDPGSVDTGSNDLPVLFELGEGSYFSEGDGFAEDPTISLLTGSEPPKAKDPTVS
# Chain of ETV6 (P41212 whole entry): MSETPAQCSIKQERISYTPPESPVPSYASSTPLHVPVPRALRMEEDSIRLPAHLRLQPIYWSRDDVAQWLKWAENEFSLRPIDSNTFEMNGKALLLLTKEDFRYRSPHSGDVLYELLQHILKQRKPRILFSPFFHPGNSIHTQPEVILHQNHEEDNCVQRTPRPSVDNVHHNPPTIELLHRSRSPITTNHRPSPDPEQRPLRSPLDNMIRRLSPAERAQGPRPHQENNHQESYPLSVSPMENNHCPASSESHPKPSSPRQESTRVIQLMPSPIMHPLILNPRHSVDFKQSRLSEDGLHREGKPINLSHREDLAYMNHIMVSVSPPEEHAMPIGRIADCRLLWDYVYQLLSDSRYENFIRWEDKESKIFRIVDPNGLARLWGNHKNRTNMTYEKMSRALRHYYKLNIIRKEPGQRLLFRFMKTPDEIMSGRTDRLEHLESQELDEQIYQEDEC
# Chain of ETV1 (P50549 whole entry): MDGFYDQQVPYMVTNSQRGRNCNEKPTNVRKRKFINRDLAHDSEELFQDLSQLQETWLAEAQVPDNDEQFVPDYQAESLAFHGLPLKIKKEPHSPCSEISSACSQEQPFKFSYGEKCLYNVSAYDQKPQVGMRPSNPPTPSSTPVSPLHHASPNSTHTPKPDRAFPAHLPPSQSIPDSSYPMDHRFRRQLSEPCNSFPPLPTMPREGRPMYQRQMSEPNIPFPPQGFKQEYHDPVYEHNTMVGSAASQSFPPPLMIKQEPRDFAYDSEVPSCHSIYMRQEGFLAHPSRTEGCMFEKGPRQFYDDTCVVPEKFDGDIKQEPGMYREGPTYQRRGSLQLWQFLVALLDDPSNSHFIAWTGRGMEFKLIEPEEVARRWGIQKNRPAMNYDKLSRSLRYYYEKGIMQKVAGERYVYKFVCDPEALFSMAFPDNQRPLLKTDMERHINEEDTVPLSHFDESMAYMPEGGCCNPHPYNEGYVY
# Chain of ETV5 (P41161 whole entry): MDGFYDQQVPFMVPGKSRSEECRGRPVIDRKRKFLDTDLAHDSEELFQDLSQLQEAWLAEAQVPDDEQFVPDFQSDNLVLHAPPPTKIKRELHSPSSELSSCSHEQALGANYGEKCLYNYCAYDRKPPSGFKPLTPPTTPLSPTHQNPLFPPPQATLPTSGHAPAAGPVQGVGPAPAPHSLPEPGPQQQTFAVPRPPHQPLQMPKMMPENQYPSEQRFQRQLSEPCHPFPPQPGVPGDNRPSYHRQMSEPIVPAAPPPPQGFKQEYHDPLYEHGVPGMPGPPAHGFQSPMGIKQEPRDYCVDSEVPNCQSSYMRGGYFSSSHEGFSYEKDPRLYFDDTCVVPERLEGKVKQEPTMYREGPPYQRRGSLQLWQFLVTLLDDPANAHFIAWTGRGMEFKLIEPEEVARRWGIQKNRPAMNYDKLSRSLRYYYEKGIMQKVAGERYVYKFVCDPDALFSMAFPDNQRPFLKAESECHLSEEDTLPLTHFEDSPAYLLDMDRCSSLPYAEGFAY
sequence,measurement,setting,value
CTAAGA,binding signal,[1],"1.08 fold enrichment (6-mer frequency, TF over GST control)"
same,binding signal,[2],"1.24 fold enrichment (6-mer frequency, TF over GST control)"
same,binding signal,[3],"1.64 fold enrichment (6-mer frequency, TF over GST control)"
same,binding signal,[4],"1.18 fold enrichment (6-mer frequency, TF over GST control)"
same,binding signal,[5],"1.27 fold enrichment (6-mer frequency, TF over GST control)"
same,binding signal,[6],"1.16 fold enrichment (6-mer frequency, TF over GST control)"
same,binding signal,[7],"1.2 fold enrichment (6-mer frequency, TF over GST control)"
same,binding signal,[8],"1.24 fold enrichment (6-mer frequency, TF over GST control)"
same,binding signal,[9],"2.05 fold enrichment (6-mer frequency, TF over GST control)"
same,binding signal,[10],"1.22 fold enrichment (6-mer frequency, TF over GST control)"
same,binding signal,[11],"1.08 fold enrichment (6-mer frequency, TF over GST control)"
same,binding signal,[12],"1.21 fold enrichment (6-mer frequency, TF over GST control)"
same,binding signal,[13],"1.17 fold enrichment (6-mer frequency, TF over GST control)"
same,binding signal,[14],"1.15 fold enrichment (6-mer frequency, TF over GST control)"
same,binding signal,[15],"1.25 fold enrichment (6-mer frequency, TF over GST control)"
same,binding signal,[16],"1.2 fold enrichment (6-mer frequency, TF over GST control)"
same,binding signal,[17],"1.17 fold enrichment (6-mer frequency, TF over GST control)"
same,binding signal,[18],"1.23 fold enrichment (6-mer frequency, TF over GST control)"
